# Measurements reported in PubChem BioAssay (NCATS).
# Several values for one entry are separate records, joined by “and”; a condition that tells them apart may be missing. Identical values can stand only once. Inconclusive results are not listed. Where a call stands in place of a potency, no number is given. Activity calls are given as the source filed them. Unless noted, calls follow the shape of the dose curve; as a rule, active = well fitted curve in the direction sought with a large enough effect; inconclusive = small, poorly fitted or top-dose-only effect, or another doubt; inactive = no such curve, though single readings can be large; an effect the other way counts as inactive or inconclusive.
# Experiments:
# [1] = tested on: Zika virus NS2B-NS3 protease; assay: Primary screen GU AMC qHTS for Zika virus inhibitors (AID 1347154); also: nearly all actives have a fitted effect of over 70% in size
# How it was run: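 Unlinked Zika NS2B hydrophilic domain/NS3 protease domain noncovalent complex (25 nM final) in 10 mM Tris-HCl pH 8.0, 0.01% Tween 20, with AMC peptide substrate. Fluorescence (ex 340, em 450 nm) change over 15 min, room temperature; percent inhibition fitted to 4-parameter Hill equation.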
# [2] = Primary qHTS for small molecule stabilizers of the endoplasmic reticulum resident proteome: Secreted ER Calcium Modulated Protein (SERCaMP) assay (AID 1508630)
# How it was run: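 GLuc-SERCaMP-expressing SH-SY5Y cells, pretreated 16 h with compound, are challenged with thapsigargin to empty ER calcium stores; after 4 h, coelenterazine is added directly to the medium and luminescence is imaged.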
# [3] = AP1 Signaling Pathway (AID 357; active = well fitted curve in either direction with a large enough effect, not every such curve was filed as active;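 also: ME-180 reporter cells stimulated with EGF at its EC50 level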); conditions: ME-180 AP-1-bla reporter, EGF-induced, beta-lactamase ratio, 5 h; at 38 µM (top of the series)
# How it was run: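 Cells are seeded overnight, exposed to compound titrations and an EC50 level of EGF for 5 hours at 37 °C, then loaded with CCF4 dye for 2.5 hours. Beta-lactamase activity under the AP-1 element is read as a blue/green ratio.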
# [4] = molecular target: Cytochrome P450 1A2 (Homo sapiens) (UniProt P05177); assay: p450-cyp1a2 (AID 410; calls by dose curve; also: potency is read from the fitted curve at half-maximal effect)
# Chain of Cytochrome P450 1A2 (Homo sapiens) (P05177 whole entry, looked up): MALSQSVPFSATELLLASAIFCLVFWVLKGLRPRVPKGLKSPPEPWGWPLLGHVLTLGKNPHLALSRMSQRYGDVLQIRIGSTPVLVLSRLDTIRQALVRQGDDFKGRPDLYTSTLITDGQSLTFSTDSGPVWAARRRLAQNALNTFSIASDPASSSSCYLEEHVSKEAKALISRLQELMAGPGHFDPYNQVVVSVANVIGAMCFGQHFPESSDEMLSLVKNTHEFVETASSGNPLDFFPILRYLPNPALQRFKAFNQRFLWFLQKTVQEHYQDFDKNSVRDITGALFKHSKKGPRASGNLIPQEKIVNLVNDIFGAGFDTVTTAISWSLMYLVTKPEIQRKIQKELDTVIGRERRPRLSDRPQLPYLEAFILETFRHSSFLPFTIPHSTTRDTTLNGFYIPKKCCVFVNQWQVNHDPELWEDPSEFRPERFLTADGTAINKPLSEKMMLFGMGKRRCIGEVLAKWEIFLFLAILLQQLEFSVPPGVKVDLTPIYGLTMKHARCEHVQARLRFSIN
# How it was run: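 Luminescent readout of luciferin formed from Luciferin-ME by human CYP1A2; data normalized against complete inhibition by 57 uM furafylline. Enzyme 20nM, substrate 100uM at Km, 100mM KPO4 buffer, 60 min reaction at room temperature.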
# [5] = Stat Signaling Pathway (AID 446; active = well fitted curve in either direction with a large enough effect, not every such curve was filed as active;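 also: ME-180 cervical cancer cells given 40 pM IL-6 alongside compound; SIE-controlled beta-lactamase reporter measured as 460/530 nm FRET emission ratio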); conditions: ME-180 SIE beta-lactamase reporter, IL-6 stimulated, 5 h
# How it was run: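 Screening format detects activators and inhibitors alike: ME-180 SIE-bla cells stimulated at 40 pM IL-6 for 5 hrs with compound, then dual-emission beta-lactamase read at 405 nm excitation.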
# [6] = molecular target: Mitogen-activated protein kinase 10 (Mus musculus) (UniProt Q61831); assay: JNK3 AlphaScreen Assay (AID 530; active = well fitted curve in either direction with a large enough effect, not every such curve was filed as active;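 also: kinase came from lysate of stimulated human HepG2 cells; signal reports phosphorylation of biotinylated GST-cJun 1-79 at Ser73 with 10 µM ATP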)
# How it was run: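 Inhibitors reduce antibody binding to phosphorylated biotin-cJun, lowering AlphaScreen luminescence. Lysates from HepG2 cells pre-activated by IL-1beta plus TNF-alpha supplied JNK3; compounds were titrated.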
# [7] = molecular target: 3',5'-cyclic-AMP phosphodiesterase 4B (Homo sapiens) (UniProt Q07343); assay: qHTS Assay for Inhibitors of PDE-IV (AID 607; active = well fitted activation curve with a large enough effect in the main read-out, with a control signal flat, not every such curve was filed as active)
# Chain of 3',5'-cyclic-AMP phosphodiesterase 4B (Homo sapiens) (Q07343 whole entry, looked up): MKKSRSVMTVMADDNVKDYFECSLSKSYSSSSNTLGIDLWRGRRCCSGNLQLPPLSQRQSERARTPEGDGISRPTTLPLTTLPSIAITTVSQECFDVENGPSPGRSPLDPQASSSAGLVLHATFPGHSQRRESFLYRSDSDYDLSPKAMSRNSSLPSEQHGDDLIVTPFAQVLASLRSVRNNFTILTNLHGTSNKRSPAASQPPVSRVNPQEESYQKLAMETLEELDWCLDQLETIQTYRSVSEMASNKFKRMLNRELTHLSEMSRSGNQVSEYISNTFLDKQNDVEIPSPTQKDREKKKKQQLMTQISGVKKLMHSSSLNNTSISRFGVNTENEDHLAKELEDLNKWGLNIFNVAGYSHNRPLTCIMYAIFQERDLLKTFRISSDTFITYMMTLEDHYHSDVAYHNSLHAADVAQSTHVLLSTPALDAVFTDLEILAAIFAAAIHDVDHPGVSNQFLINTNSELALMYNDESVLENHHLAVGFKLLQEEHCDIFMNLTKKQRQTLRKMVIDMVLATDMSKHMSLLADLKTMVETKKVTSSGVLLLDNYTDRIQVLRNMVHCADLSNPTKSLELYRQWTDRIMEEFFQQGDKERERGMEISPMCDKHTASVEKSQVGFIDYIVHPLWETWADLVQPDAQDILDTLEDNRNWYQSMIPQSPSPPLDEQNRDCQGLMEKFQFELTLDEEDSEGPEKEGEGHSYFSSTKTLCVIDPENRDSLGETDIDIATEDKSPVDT
# How it was run: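 The readout is membrane depolarisation from a cAMP-sensing CNG channel, detected with a potential dye at ex 535/em 590. Cells were HEK293-derived (endogenous PDE-IV) at 1000 cells/well, titrated up to 22.9 uM final.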
# [8] = molecular target: Guanine nucleotide-binding protein G(i) subunit alpha-1 (Homo sapiens) (UniProt P63096); assay: qHTS Assay for Inhibitors of RGS12 GoLoco Motif Activity (Green Fluorophore) (AID 879);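 also: negative values mean loss of peptide binding seen as reduced polarization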
# Chain of Guanine nucleotide-binding protein G(i) subunit alpha-1 (Homo sapiens) (P63096 whole entry, looked up): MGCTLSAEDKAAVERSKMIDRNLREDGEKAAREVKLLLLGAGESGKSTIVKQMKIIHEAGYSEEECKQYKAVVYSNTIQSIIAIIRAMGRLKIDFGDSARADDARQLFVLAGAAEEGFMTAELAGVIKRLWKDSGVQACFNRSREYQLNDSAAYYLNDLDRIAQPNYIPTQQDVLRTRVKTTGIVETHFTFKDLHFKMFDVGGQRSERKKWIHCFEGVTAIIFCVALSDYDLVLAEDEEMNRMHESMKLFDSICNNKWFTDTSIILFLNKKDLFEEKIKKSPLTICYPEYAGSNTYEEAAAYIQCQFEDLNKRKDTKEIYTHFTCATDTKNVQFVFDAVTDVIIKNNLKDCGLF
# How it was run: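 Fluorescence polarization assay: 50 nM Gαi1 with 10 nM FITC-labeled RGS12 GoLoco peptide in 10 mM Tris pH 7.5, 150 mM NaCl, 0.1 mM GDP, 0.05% NP40, 10 min at room temperature with compound.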
# [9] = molecular target: Cytochrome P450 3A4 (Homo sapiens) (UniProt P08684); assay: qHTS Assay for Activators of Cytochrome P450 3A4 (AID 885); also: nearly all actives have a fitted effect of over 65% in size
# Chain of Cytochrome P450 3A4 (Homo sapiens) (P08684 whole entry, looked up): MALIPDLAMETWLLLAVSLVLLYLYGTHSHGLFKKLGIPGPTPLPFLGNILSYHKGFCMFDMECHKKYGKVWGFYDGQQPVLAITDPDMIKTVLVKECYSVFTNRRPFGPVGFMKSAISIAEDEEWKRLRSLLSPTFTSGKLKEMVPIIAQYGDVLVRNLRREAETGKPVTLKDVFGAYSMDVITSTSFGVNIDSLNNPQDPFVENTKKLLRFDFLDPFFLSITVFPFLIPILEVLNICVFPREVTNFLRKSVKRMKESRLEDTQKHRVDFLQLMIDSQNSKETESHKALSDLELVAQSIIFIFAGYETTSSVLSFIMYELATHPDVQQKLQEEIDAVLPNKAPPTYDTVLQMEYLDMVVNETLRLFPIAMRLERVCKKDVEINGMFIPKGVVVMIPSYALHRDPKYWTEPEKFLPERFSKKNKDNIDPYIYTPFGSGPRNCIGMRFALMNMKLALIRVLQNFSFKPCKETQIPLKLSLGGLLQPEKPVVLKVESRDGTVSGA
# How it was run: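 Steps: enzyme/substrate mix dispensed; compound added, 10 min RT; NADPH regeneration solution added, 60 min RT; luciferin detection buffer stops reaction; 20 min later luminescence measured.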
# [10] = molecular target: Cytochrome P450 2D6 (Homo sapiens) (UniProt P10635); assay: qHTS Assay for Inhibitors and Substrates of Cytochrome P450 2D6 (AID 891); also: potency is read from the fitted curve at half-maximal effect; nearly all actives have a fitted effect of over 60% in size
# Chain of Cytochrome P450 2D6 (Homo sapiens) (P10635 whole entry, looked up): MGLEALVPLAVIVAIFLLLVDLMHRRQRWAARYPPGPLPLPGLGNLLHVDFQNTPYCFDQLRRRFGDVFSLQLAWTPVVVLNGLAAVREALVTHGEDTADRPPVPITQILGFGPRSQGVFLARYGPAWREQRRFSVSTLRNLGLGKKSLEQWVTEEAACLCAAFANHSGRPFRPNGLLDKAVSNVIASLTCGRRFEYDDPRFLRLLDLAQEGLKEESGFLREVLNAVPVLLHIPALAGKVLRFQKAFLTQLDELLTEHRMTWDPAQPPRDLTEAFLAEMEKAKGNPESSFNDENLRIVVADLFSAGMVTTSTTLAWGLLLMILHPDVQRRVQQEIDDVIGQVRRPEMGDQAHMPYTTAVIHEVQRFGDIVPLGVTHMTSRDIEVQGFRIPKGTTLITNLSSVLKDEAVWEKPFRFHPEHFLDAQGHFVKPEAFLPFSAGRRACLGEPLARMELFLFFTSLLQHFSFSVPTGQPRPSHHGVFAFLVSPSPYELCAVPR
# How it was run: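 Human CYP2D6 (5 nM) with 30 uM Luciferin-ME EGE (at Km) in 100 mM KPO4, compound preincubated 10 min, then NADPH regeneration system for 60 min at room temperature. Luciferin read by luminescence; normalized to 1.43 uM quinidine.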
# [11] = qHTS Assay for Identification of Small Molecule Agonists for Thrombopoietin (TPO) Signaling Pathway (AID 917)
# How it was run: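 IL-3-dependent murine pro-B Ba/F3 cells, stably transfected with human TPO receptor and GpIIb-promoter luciferase, are incubated 24 hrs at 37 C with test compound and 26 pM TPO; luciferase signal is read after 10 min at room temperature.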
# [12] = molecular target: Muscarinic acetylcholine receptor M1 (Rattus norvegicus) (UniProt P08482); assay: qHTS Assay for Antagonists of Acetylcholine Muscarinic M1 Receptor: Kinetic Measurement of Intracellular Calcium Response (AID 943); also: potency is read from the fitted curve at half-maximal effect; nearly all actives have a fitted effect of over 75% in size
# Chain of Muscarinic acetylcholine receptor M1 (Rattus norvegicus) (P08482 whole entry, looked up): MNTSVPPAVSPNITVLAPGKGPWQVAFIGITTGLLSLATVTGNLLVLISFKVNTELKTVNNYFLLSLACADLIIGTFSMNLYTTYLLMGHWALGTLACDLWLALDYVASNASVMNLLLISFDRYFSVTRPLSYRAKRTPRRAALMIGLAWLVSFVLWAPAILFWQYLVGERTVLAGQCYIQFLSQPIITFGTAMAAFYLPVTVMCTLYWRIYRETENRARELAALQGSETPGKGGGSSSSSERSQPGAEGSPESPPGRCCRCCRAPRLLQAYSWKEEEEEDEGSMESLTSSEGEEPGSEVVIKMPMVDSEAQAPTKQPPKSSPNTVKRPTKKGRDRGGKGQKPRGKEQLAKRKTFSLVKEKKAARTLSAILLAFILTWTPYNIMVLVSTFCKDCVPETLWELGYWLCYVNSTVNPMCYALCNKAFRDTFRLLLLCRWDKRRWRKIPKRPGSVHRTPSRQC
# How it was run: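 Rat M1-CHO cells, 2000/well, overnight → Fluo-4 no-wash dye with probenecid, 1 h 37C → compound 10 min, room temp → basal read 6 s → carbachol EC80 (100 nM) → 4 min kinetic read; peak/basal.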
# [13] = molecular target: Muscarinic acetylcholine receptor M1 (Rattus norvegicus) (UniProt P08482); assay: qHTS Assay for Antagonists of Acetylcholine Muscarinic M1 Receptor: Measurement of IP-One Response (AID 944); also: potency is read from the fitted curve at half-maximal effect; nearly all actives have a fitted effect of over 75% in size
# How it was run: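 M1-CHO (rat), 2000 cells/well, overnight recovery; cpd 10 min; carbachol EC80 (200 nM), 30 min, HEPES buffer + 50 mM LiCl pH 7.4; IP-One HTRF, Ex 337, Em 620/665 nm.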
# [14] = molecular target: Pyruvate kinase (Leishmania mexicana) (UniProt Q27686); assay: qHTS Validation Assay for Inhibitors of Leishmania Mexicana Pyruvate Kinase (AID 945)
# Chain of Pyruvate kinase (Leishmania mexicana) (Q27686 2-499 E452W): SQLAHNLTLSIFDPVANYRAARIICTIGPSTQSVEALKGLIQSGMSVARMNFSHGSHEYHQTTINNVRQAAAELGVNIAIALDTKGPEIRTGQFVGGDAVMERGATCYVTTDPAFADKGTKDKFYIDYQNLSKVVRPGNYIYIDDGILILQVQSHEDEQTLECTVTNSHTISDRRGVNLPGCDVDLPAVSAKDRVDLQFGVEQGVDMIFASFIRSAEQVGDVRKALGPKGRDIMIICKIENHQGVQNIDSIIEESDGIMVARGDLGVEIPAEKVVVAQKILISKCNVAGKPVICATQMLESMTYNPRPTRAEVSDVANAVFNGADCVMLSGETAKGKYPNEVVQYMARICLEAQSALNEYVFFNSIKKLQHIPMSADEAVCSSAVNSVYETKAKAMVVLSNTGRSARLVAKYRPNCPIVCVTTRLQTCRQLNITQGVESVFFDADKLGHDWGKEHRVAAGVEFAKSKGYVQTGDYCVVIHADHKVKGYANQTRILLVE
# How it was run: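 Luminescent ATP detection (PKLight) after a 1 h room-temperature reaction of 0.2 nM LmPYK E451W mutant with 0.5 mM PEP and 0.1 mM ADP at pH 7.2. Activity is normalized to DMSO-only control wells.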
# [15] = molecular target: Pyruvate kinase PKM (Homo sapiens) (UniProt P14618); assay: qHTS Assay for Activators of Human Muscle Pyruvate Kinase (AID 954; active = well fitted curve in the direction sought with a large enough effect, not every such curve was filed as active)
# Chain of Pyruvate kinase PKM (Homo sapiens) (P14618 whole entry, looked up): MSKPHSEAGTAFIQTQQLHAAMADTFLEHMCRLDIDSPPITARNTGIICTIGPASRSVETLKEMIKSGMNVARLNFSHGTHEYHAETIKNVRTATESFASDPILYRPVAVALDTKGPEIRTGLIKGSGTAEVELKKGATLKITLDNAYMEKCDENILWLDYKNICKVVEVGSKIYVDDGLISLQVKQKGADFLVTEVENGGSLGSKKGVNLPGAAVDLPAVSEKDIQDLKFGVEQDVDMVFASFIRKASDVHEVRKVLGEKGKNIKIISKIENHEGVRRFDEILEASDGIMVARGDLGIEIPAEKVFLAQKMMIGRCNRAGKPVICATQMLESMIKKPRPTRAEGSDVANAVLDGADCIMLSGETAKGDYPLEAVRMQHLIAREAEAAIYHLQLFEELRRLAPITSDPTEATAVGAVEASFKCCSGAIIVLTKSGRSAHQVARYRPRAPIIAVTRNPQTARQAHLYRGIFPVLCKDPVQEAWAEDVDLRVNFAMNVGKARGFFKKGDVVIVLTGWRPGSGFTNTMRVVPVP
# How it was run: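 Reaction: 0.1 nM purified PKM2 with 0.5 mM phosphoenolpyruvate and 0.1 mM ADP, room temperature, 1 h. Readout: luciferase-based ATP luminescence after stop reagent. Activators judged against a 0.3 nM enzyme column.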
# [16] = molecular target: alpha-glucosidase (Oryza sativa, rice) (UniProt Q653V4); assay: Counterscreen for Glucocerebrosidase Inhibitors: qHTS Assay for Rice alpha-Glucosidase at pH 5.0 (AID 997)
# How it was run: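 Rice alpha-glucosidase (4 nM final) with 400 uM 4-methylumbelliferyl-alpha-D-glucopyranoside in citrate buffer pH 5.0, 20 min at room temperature, stopped at pH 10; fluorescence 365/440 nm, compounds 0.7 nM–77 uM, AC50 from Hill fits.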
# [17] = qHTS Assay for Lipid Storage Modulators (AID 1519; calls by dose curve); conditions: Drosophila S3 cells, BODIPY lipid droplet/cell ratio, laser cytometry, cells loaded with oleic acid
# How it was run: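 Cells seeded at 5,000 per well were treated with compounds over a concentration series and loaded with oleic acid (400 uM, as added). Lipid droplet fluorescence (488 nm excitation, 500-530 nm channel) was read by laser-scanning cytometry and normalized to 20 uM Triacsin C.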
# [18] = molecular target: Ubiquitin carboxyl-terminal hydrolase 1 (Homo sapiens) (UniProt O94782); assay: Inhibitors of USP1/UAF1: Pilot qHTS (AID 504865);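 also: rhodamine fluorescence freed from ubiquitin-rhodamine substrate followed over time; top concentration of the series differs between compounds; nearly all actives have a fitted effect of over 35% in size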
# How it was run: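 Enzyme-free wells gave the negative control, while test wells held 1nM USP1/UAF1 preincubated with compound for 15 min at room temperature. Ub-Rho at 150nM final started the reaction, and fluorescence at 480/540 nm was recorded kinetically.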
# [19] = molecular target: DNA dC->dU-editing enzyme APOBEC-3G (Homo sapiens) (UniProt Q9HC16); assay: qHTS for inhibitors of Vif-A3G interactions: Validation (AID 588379)
# Chain of DNA dC->dU-editing enzyme APOBEC-3G (Homo sapiens) (Q9HC16 whole entry, looked up): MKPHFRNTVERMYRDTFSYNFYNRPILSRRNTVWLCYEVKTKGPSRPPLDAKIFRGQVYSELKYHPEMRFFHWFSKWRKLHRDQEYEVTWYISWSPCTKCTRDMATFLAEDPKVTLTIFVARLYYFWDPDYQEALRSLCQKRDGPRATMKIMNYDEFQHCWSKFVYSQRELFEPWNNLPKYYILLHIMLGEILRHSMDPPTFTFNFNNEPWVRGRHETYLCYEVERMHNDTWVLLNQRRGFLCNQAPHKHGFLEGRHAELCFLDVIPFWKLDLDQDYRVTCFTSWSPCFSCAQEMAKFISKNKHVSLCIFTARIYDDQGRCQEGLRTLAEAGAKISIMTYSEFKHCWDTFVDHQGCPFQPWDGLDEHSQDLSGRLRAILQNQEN
# How it was run: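 HeLa cells stably expressing Vif and A3G-eYFP, 700 cells/well, incubated overnight at 37 deg C, then exposed to compound overnight at 37 deg C. Inhibition of Vif-mediated degradation read as increased yellow fluorescence (Ex 488/Em 500-530) by laser-scanning cytometry.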
structure (smiles),measurement,setting,value
CCCCCCCCCCCCCCCCCCOC[C@H](COP(=O)([O-])OCC[N+](C)(C)C)OC(C)=O,"activity change, negative = inhibition",[1],10.6% [at 6.83 µM] (inactive)
same,"activity change, negative = inhibition",[2],33.9% [at 3.88 µM] (inactive)
CC(C)n1nnc2cc(C(=O)O)ccc21,Potency,[1],inactive
same,Potency,[2],inactive
CNCC[C@H](Oc1ccccc1OC)c1ccccc1,"activity change, negative = inhibition",[3],26.3% (inactive)
same,Potency,[4],12.6 µM (active) and 10 µM (active) and 15.8 µM (active)
same,"activity, negative = inhibition",[5]; at 17.2 µM (top of the series),-0.439% (inactive)
same,"activity, negative = inhibition",[5]; at 38 µM (top of the series),4.82% (inactive)
same,Potency,[6],inactive
same,Potency,[7],inactive
same,outcome,[8],inactive
same,Potency,[9],inactive
same,Potency,[10],5.01 µM (active) and 1.26 µM (active)
same,Potency,[11],inactive
same,Potency,[12],14.1 µM (active)
same,Potency,[13],11.2 µM (active)
same,Potency,[14],inactive
same,outcome,[15],inactive
same,outcome,[16],inactive
same,"activity change, negative = inhibition",[17]; at 25.7 µM (top of the series),-2.76% (inactive)
same,max response,[17]; measured here: cell count channel max response,-10.8%
same,max response,[17]; measured here: lipid channel max response,-15.9%
same,Potency,[18],inactive
same,Potency,[19],inactive
same,Potency,[1],inactive
same,Potency,[2],inactive
